Results filed as inconclusive are left out. The source made the active and inactive calls. Unless noted, the call rests on the fitted dose curve; in most records, active means well fitted curve in the direction sought with a large enough effect; inconclusive means small, poorly fitted or top-dose-only effect, or another doubt; inactive means no such curve, though single readings can be large; an effect the other way counts as inactive or inconclusive.
How the values were obtained:
[1] = molecular target: Cytochrome P450 1A2 (Homo sapiens) (UniProt P05177); assay: p450-cyp1a2 (AID 410; calls by dose curve;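 further: -100% = full effect of reference inhibitor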)
Outline: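 20nM CYP1A2 with 100uM Luciferin-ME (at Km) in 100mM KPO4; compound preincubated 10 min, NADPH regeneration added, 60 min at room temperature. Luciferin quantified by luminescence after detection reagent; normalized to 57 uM furafylline.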

[2] = molecular target: Glucocorticoid receptor (Homo sapiens) (UniProt P04150); assay: GR-GFP Redistribution (AID 450;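 active means compounds whose dose series gives a full or clear partial fitted curve of increased nuclear translocation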; further: potency means the concentration at half of the fitted maximal effect); settings: U2OS GR-GFP nuclear translocation, laser cytometry, 2 h
[3] = molecular target: Glucocorticoid receptor (Homo sapiens) (UniProt P04150); assay: GR-EFC Redistribution (AID 451; calls by dose curve; further: potency means the concentration at half of the fitted maximal effect); settings: CHO-K1 GR-EFC translocation, beta-gal luminescence, 2 h
Outline: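 CHO-K1 cells expressing nuclear EA and GR-ED fragments of b-gal; compounds titrated up to 46 uM final, 2 h at 37 C. GR nuclear translocation read as complemented b-gal luminescence after 1 h RT detection.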

[4] = molecular target: Mitogen-activated protein kinase 10 (Mus musculus) (UniProt Q61831); assay: JNK3 AlphaScreen Assay (AID 530; active means well fitted curve in either direction with a large enough effect, not every such curve was filed as active;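 further: kinase came from lysate of stimulated human HepG2 cells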; further: potency means the concentration at half of the fitted maximal effect;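 on activity change, negative = inhibition: signal reports phosphorylation of biotinylated GST-cJun 1-79 at Ser73 with 10 µM ATP; on the % scale 0 is the no-effect control and ±100 the full control effect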)
Outline: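 Pre-activated (IL-1β/TNFα) JNK3 in HepG2 lysates phosphorylates biotin-GST-cJun(1-79), 10 uM ATP; anti-phospho-cJun(Ser73) AlphaScreen read at room temperature, pH 7.6 Tris buffer. Compounds pre-incubated 15 min as titrations.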

[5] = molecular target: 3',5'-cyclic-AMP phosphodiesterase 4B (Homo sapiens) (UniProt Q07343); assay: qHTS Assay for Inhibitors of PDE-IV (AID 607; active means well fitted activation curve with a large enough effect in the main read-out, with a control signal flat, not every such curve was filed as active; further: % of control where 0% means no effect)
Outline: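 Live HEK293 cells with a modified cyclic nucleotide-gated (CNG) channel report intracellular cAMP via membrane-potential dye fluorescence (ex 535/em 590 nm). Endogenous PDE-IV was targeted. Compounds were tested at up to 22.9 uM final; RO 20-1724 100 uM served as control.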

[6] = qHTS Assay for Lipid Storage Modulators (AID 1519; calls by dose curve; on activity change, negative = inhibition: on the % scale 0 is the no-effect control and ±100 the full control effect); settings: Drosophila S3 cells, BODIPY lipid droplet/cell ratio, laser cytometry, cells loaded with oleic acid; for activity change, negative = inhibition: at 57.5 µM (top of the series)
Outline: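 Cells seeded at 5,000 per well were treated with compounds over a concentration series and loaded with oleic acid (400 uM, as added). Lipid droplet fluorescence (488 nm excitation, 500-530 nm channel) was read by laser-scanning cytometry and normalized to 20 uM Triacsin C.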

[7] = molecular target: Ubiquitin carboxyl-terminal hydrolase 1 (Homo sapiens) (UniProt O94782); assay: Inhibitors of USP1/UAF1: Pilot qHTS (AID 504865); further: nearly all actives have a fitted effect of over 35% in size; further: potency means the concentration at half of the fitted maximal effect;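 on activity change, negative = inhibition: rhodamine fluorescence freed from ubiquitin-rhodamine substrate followed over time; top concentration of the series differs between compounds; on the % scale 0 is the no-effect control and ±100 the full control effect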
Outline: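 USP1/UAF1 complex at 1 nM preincubated 15 min at room temperature with compound, then Ub-Rho substrate added at 150 nM final. Fluorescence (480/540 nm) read kinetically in 50 mM HEPES pH 7.8, 0.5 mM EDTA, 1 mM TCEP, 0.1 mg/ml BSA, 0.01% Tween-20.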

[8] = molecular target: DNA dC->dU-editing enzyme APOBEC-3G (Homo sapiens) (UniProt Q9HC16); assay: qHTS for inhibitors of Vif-A3G interactions: Validation (AID 588379); further: 0% is about no effect
Outline: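 HeLa cells stably expressing Vif and A3G-eYFP, 700 cells/well, incubated overnight at 37 deg C, then exposed to compound overnight at 37 deg C. Inhibition of Vif-mediated degradation read as increased yellow fluorescence (Ex 488/Em 500-530) by laser-scanning cytometry.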

[9] = tested on: Zika virus NS2B-NS3 protease; assay: Primary screen GU AMC qHTS for Zika virus inhibitors (AID 1347154);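 further: 0% = no-inhibitor control and -100% = no-enzyme control; nearly all actives have a fitted effect of over 70% in size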
Outline: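 Unlinked Zika NS2B hydrophilic domain–NS3 protease complex at 25 nM in 10 mM Tris-HCl pH 8.0, 0.01% Tween 20, with an AMC peptide substrate. Fluorescence change (340/450 nm) over 15 min at room temperature, normalized to controls, fitted to 4-parameter Hill.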

[10] = molecular target: Cytochrome P450 2C19 (Homo sapiens) (UniProt P33261); assay: qHTS Assay for Inhibitors and Substrates of Cytochrome P450 2C19 (AID 899); further: nearly all actives have a fitted effect of over 60% in size; further: potency means the concentration at half of the fitted maximal effect
Outline: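 Luminescent read-out of luciferin formed from Luciferin-H EGE (10uM, equal to KM). Enzyme 5nM in 50mM KPO4; compound added, 10 min at 37C, then NADPH regenerating system for 60 min at 37C. Full inhibition defined by 57uM ketoconazole.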

[11] = molecular target: Cytochrome P450 2C9 (Homo sapiens) (UniProt P11712); assay: qHTS Assay for Inhibitors and Substrates of Cytochrome P450 2C9 (AID 883); further: potency means the concentration at half of the fitted maximal effect; nearly all actives have a fitted effect of over 60% in size
Outline: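 10nM CYP2C9 + 100uM Luciferin-H (=KM), 25mM KPO4; cpd 10 min 37C; NADPH regen, 60 min 37C; stop/detect with P450 Glo-Buffer 20 min; luminescence. Norm. to 57uM sulphaphenazole as full inhibition.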

[12] = measured here: cell count channel max response
[13] = measured here: lipid channel max response

Chain of Ubiquitin carboxyl-terminal hydrolase 1 (Homo sapiens) (O94782 whole entry, looked up): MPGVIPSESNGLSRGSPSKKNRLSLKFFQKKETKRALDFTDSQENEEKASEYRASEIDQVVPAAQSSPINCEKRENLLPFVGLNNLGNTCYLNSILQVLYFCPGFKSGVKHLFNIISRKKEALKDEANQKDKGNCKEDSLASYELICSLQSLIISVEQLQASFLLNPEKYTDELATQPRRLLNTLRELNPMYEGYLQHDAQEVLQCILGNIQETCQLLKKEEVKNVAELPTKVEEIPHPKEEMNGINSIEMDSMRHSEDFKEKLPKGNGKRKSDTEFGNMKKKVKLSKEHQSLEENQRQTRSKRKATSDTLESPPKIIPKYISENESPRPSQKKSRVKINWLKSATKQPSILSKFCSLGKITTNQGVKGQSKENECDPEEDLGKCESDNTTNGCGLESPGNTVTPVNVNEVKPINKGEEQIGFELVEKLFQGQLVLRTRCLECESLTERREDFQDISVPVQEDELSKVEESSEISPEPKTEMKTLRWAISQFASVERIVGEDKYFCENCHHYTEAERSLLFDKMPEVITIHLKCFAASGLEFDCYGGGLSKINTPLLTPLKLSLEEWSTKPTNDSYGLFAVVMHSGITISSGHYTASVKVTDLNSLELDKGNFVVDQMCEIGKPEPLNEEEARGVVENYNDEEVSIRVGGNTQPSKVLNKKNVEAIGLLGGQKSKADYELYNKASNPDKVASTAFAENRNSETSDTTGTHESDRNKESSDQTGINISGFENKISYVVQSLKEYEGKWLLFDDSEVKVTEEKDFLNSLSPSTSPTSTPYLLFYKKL
Chain of Glucocorticoid receptor (Homo sapiens) (P04150 whole entry, looked up, the tested form may be a part): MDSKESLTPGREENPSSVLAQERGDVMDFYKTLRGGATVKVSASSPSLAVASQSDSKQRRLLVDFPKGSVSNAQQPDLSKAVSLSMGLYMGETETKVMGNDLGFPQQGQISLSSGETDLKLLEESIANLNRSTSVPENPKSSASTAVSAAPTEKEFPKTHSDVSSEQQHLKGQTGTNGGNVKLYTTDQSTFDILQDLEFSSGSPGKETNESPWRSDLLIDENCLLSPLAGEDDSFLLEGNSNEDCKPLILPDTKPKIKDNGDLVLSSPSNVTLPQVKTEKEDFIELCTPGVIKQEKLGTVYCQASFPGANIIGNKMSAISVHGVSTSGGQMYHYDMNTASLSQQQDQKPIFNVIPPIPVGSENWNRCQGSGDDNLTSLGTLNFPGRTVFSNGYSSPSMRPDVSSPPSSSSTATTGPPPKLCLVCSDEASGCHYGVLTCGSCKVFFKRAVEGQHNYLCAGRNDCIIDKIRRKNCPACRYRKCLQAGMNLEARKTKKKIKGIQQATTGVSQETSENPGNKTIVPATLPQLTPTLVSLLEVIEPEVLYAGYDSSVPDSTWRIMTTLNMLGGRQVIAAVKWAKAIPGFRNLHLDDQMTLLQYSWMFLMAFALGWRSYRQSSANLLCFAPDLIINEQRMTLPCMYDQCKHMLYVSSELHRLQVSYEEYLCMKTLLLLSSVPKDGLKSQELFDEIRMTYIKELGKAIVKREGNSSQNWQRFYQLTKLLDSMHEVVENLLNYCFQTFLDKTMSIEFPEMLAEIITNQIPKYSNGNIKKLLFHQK
Chain of 3',5'-cyclic-AMP phosphodiesterase 4B (Homo sapiens) (Q07343 whole entry, looked up): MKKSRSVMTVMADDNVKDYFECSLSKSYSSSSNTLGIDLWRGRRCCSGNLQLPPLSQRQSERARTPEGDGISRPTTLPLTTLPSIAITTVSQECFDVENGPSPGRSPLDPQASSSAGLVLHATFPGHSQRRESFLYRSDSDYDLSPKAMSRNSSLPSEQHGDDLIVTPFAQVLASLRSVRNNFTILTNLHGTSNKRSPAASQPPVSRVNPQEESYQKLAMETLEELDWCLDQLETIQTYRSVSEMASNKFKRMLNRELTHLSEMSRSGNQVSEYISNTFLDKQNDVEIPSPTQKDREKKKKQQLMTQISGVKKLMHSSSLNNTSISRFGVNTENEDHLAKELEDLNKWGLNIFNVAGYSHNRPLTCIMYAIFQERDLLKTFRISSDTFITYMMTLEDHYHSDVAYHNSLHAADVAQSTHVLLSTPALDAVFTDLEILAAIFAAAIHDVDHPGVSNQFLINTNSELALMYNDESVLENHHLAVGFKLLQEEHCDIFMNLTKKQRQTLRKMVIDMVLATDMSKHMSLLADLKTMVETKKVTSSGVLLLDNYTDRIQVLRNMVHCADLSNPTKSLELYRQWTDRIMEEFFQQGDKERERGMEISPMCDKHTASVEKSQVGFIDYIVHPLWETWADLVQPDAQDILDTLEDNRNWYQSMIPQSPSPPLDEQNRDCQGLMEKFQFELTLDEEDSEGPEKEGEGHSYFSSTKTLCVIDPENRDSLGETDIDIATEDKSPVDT
Chain of DNA dC->dU-editing enzyme APOBEC-3G (Homo sapiens) (Q9HC16 whole entry, looked up): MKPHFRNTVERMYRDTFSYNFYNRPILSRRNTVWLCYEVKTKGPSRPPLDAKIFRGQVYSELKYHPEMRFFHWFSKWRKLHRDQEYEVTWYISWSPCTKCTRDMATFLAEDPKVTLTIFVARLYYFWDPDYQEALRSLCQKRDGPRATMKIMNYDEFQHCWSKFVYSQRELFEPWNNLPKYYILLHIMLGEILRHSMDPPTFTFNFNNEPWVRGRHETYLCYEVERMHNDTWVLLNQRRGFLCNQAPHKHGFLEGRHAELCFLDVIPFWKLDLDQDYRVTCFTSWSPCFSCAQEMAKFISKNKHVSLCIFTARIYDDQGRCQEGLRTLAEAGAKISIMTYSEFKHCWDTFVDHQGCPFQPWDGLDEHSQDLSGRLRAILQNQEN
Chain of Cytochrome P450 1A2 (Homo sapiens) (P05177 whole entry, looked up): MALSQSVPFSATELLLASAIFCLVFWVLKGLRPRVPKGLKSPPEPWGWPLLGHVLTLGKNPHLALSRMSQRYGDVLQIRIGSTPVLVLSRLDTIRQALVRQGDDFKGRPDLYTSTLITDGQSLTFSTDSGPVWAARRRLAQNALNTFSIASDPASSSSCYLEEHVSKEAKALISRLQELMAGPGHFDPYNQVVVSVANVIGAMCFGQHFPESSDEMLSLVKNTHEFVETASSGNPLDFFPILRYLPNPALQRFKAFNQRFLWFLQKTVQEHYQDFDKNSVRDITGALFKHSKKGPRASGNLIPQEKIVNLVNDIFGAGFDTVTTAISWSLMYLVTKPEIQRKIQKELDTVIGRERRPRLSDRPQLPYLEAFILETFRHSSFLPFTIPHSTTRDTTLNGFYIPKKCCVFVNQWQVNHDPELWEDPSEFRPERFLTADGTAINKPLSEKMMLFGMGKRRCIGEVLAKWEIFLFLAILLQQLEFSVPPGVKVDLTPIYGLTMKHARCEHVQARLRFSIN
Chain of Cytochrome P450 2C19 (Homo sapiens) (P33261 whole entry, looked up): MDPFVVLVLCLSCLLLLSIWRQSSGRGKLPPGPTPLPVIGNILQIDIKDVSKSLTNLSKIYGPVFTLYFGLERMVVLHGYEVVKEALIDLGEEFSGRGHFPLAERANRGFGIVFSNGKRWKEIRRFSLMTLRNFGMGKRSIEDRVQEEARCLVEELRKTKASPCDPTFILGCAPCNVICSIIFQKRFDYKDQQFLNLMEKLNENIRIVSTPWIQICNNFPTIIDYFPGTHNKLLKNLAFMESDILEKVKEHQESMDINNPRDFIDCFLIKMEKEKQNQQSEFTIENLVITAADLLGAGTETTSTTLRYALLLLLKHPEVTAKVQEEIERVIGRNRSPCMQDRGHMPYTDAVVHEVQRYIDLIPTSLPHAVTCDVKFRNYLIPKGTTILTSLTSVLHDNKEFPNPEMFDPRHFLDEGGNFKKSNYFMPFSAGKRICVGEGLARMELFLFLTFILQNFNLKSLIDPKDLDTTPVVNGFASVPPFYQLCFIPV
Chain of Cytochrome P450 2C9 (Homo sapiens) (P11712 whole entry, looked up): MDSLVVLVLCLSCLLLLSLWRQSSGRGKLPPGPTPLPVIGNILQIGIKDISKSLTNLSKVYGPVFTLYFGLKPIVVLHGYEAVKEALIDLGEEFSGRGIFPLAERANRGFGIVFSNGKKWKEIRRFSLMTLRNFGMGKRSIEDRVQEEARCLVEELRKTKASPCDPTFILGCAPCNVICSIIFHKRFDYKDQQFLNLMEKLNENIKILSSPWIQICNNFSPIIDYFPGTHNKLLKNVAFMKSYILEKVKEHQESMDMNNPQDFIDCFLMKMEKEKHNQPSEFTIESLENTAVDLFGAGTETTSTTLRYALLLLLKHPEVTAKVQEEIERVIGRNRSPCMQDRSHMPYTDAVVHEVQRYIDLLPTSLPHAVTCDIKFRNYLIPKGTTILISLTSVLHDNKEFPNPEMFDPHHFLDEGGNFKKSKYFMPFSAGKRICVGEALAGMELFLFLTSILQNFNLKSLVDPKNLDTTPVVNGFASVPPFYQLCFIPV

SMILES | Potency [1] | Potency [2] | Potency [3] | Potency [4] | Potency [5] | activity change, negative = inhibition [6] | max response [6, 12] [%] | max response [6, 13] [%] | Potency [7] | Potency [8] | Potency [9] | Potency [10] | Potency [11]
CCCCCCCCCCCC(=O)O[C@H](CC(=O)O)C[N+](C)(C)C | inactive | > 46 µM (inactive) | > 46 µM (inactive) | inactive | inactive | -2.15% (inactive) | -5.13 | -11.1 | inactive | inactive | inactive |  | 
C=CC1=C(C)C2=NC1=CC1=NC(=CC3=NC(=CC4=NC(=C2)C(C)=C4CCC(=O)O)C(CCC(=O)O)=C3C)C(C=C)=C1C.[Zn] |  |  |  | 0.794 µM [activator] (active) | inactive | -3.5% (inactive) | -8.49 | -12 | 44.7 µM (active) | inactive | inactive | inactive | 
Nc1nc(Nc2ccccc2)nc2c1ncn2[C@@H]1O[C@@H](CO)[C@H](O)[C@H]1O |  | > 46 µM (inactive) | > 46 µM (inactive) |  |  | -4.73% (inactive) | -2.49 | -4.59 | inactive | inactive | inactive | 0.631 µM (active) | 0.794 µM (active)
C[C@H](N)C(=O)O | inactive | > 46 µM (inactive) | > 46 µM (inactive) | inactive | inactive | 1.23% (inactive) | -6.7 | -5.58 | inactive | inactive | inactive |  | 
CCNCCCNCCCCNCCCNCC |  | > 46 µM (inactive) | > 46 µM (inactive) | inactive | inactive | 2.21% (inactive) | 15.1 | 18.1 | inactive | inactive | inactive |  | 
